Drawing on PubChem BioAssay (NCI), this text covers growth for 27 molecules.

Test systems include BT-549 breast; MDA-MB-435 melanoma; SW-620 colon; MCF7 breast; HCT-116 colon; HCC-2998 colon; KM12 colon.
Holding throughout (assay): NCI-60 one-dose screen, 48 h (100 = growth as untreated, 0 = no growth, -100 = all killed)
Conditions in all cases: 10 µM unless noted

Each structure is given as a SMILES string. The panel holds about 83,000 compounds, 20% with a hit somewhere; the sample as a whole holds those more often.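 Assay: single dose, 48 h. Readout: percent growth (0 = no net growth; negative = cell death). Active: <10.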 Unmarked numbers belong to inactive results. Activity calls are given as the source filed them.

`CCC[S@](=O)c1ccc2nc(NC(=O)OC)[nH]c2c1`: the growth in the assay with BT-549 breast is 97.3%; in the assay on MDA-MB-435 melanoma, 101%; in the assay on SW-620 colon, 93.4%; in the assay on MCF7 breast, 92%; in the assay on HCT-116 colon, 84.4%; in the assay with HCC-2998 colon, 105%. In addition, in the assay on KM12 colon, the growth is 103%.

With `O=C(/C(=C\c1c(-c2ccccc2)[nH]c2ccccc12)S(=O)(=O)c1ccccc1)c1ccccc1`, the growth was 47.7% in the assay with BT-549 breast; 17.2% in the assay on MDA-MB-435 melanoma; 53% with SW-620 colon; 40.7% with MCF7 breast; 33% in the assay with HCT-116 colon; 73.1% with HCC-2998 colon. Also, the growth with KM12 colon was 27%.

For `O=C1NCc2ccc3c(-c4cccc(Cl)c4)c[nH]c3c21`, the growth was 58.5% with BT-549 breast; -26.2% (active) in the assay with MDA-MB-435 melanoma; 20.7% in the assay with SW-620 colon; 17.5% with MCF7 breast; 14.2% in the assay on HCT-116 colon; 25.3% in the assay with HCC-2998 colon. Also, in the assay with KM12 colon, the growth is 19.1%.

Regarding `O=C(NCc1ccccc1)c1ccc2c(c1)NC(=O)[C@@H]1CCCN21`, the growth in the assay with BT-549 breast was 110%; in the assay with MDA-MB-435 melanoma it was 99.6%; in the assay on SW-620 colon, 96.4%; with MCF7 breast, 85.4%; with HCT-116 colon it was 105%; with HCC-2998 colon, 88%. For the same molecule, the growth in the assay on KM12 colon is 84%.

Take `CCOCCc1c(O)nc(SC)[nH]c1=O`: the growth with BT-549 breast is 110%; with MDA-MB-435 melanoma it was 120%; with SW-620 colon, 90.9%; in the assay with MCF7 breast it was 99.7%; with HCT-116 colon it was 100%; in the assay with HCC-2998 colon it was 39.4%. Further, in the assay on KM12 colon, the growth is 101%.

On to `COc1ccc(/C=C/C(=O)C(CC2CCC2)C(=O)/C=C/c2ccc(OC)c(OC)c2)cc1OC`, for which the growth is -23.5% (active) with BT-549 breast; -11.5% (active) in the assay with MDA-MB-435 melanoma; -26.3% (active) in the assay with SW-620 colon; 6.93% (active) with MCF7 breast; -75.8% (active) in the assay with HCT-116 colon; -80.6% (active) in the assay on HCC-2998 colon. The growth in the assay with KM12 colon is -33.5% (active).

As for `CC(=O)c1ccc(NC(=O)CSc2nnc(-c3cc(-c4ccc(C)cc4)nc4ccccc34)o2)cc1`, the growth with BT-549 breast is 59.1%; in the assay with MDA-MB-435 melanoma, 80.9%; with SW-620 colon, 28.4%; in the assay with MCF7 breast it was 26.6%; with HCT-116 colon, -7.47% (active); in the assay with HCC-2998 colon, 102%. In addition, the growth with KM12 colon is 72%.

As to `NS(=O)(=O)c1ccc(N2Cc3cc(Cl)ccc3OC3=C2C(=O)N(CC2CCCCC2)C3=O)cc1`, the growth in the assay with BT-549 breast was -76.4% (active); in the assay on MDA-MB-435 melanoma it was -73.9% (active); in the assay on SW-620 colon, -77.5% (active); in the assay on MCF7 breast, -71.5% (active); with HCT-116 colon, -85.6% (active); in the assay with HCC-2998 colon it was -72.9% (active). For the same molecule, the growth in the assay with KM12 colon is 4.52% (active).

As for `C=C1C(=O)O[C@H]2[C@H]1CC/C(COC(=O)NCc1nc3ccccc3[nH]1)=C\CC[C@@]1(C)O[C@@H]21`, the growth in the assay on BT-549 breast is 86.7%; in the assay on MDA-MB-435 melanoma, 63.1%; in the assay on SW-620 colon, 25.2%; in the assay on MCF7 breast, 36.5%; with HCT-116 colon it was 47.5%; in the assay with HCC-2998 colon, 104%. For the same molecule, the growth in the assay with KM12 colon was 99.3%.

For the molecule `CC1CCCN(CCCCCOc2ccc3oc4ccc(Cl)cc4c(=O)c3c2)C1` (centres undefined), the growth in the assay with BT-549 breast is 80.3%; with MDA-MB-435 melanoma, 25.1%; in the assay on SW-620 colon, 56.6%; in the assay on MCF7 breast, 60.8%; in the assay on HCT-116 colon it was 32.2%; in the assay on HCC-2998 colon, 78.3%. Also, the growth in the assay with KM12 colon was 59.4%.

In the case of `CC(C)NS(=O)(=O)c1cccc(-c2ccc3c4c(n(CCCN(C)C)c(=O)c3c2)-c2ccccc2C4=O)c1`, the growth in the assay on BT-549 breast was 95.6%; with MDA-MB-435 melanoma, 92.9%; in the assay on SW-620 colon it was 57.4%; with MCF7 breast, 38.8%; with HCT-116 colon it was -66% (active); in the assay with HCC-2998 colon, 96.8%. The growth in the assay with KM12 colon is 93.9%.

For the molecule `COc1ccc(C2=NN(c3ccc(S(N)(=O)=O)cc3)C(c3ccc(Cl)cc3)C2)c(O)c1` (centres undefined), the growth in the assay on BT-549 breast is 84.7%; in the assay on MDA-MB-435 melanoma it was 47.2%; with SW-620 colon it was 76.2%; with MCF7 breast it was 28.2%; in the assay with HCT-116 colon it was 24.4%; with HCC-2998 colon, 60.6%. Also, the growth in the assay on KM12 colon was 41.3%.

On to `O=c1c2ccccc2oc2ccc(OCCCCCCN3CCCCCC3)cc12`, for which the growth with BT-549 breast is 60.5%; with MDA-MB-435 melanoma, 44.6%; in the assay with SW-620 colon, 23.5%; with MCF7 breast it was 28.9%; in the assay on HCT-116 colon, 25.6%; in the assay with HCC-2998 colon, 62.9%. In the assay on KM12 colon, the growth is 29%.

On to `Cc1ccc(CS/C(=C\c2ccc([N+](=O)[O-])cc2)C(=O)c2ccc(F)cc2)cc1`, for which the growth is 75.8% with BT-549 breast; 33.5% in the assay on MDA-MB-435 melanoma; -11.5% (active) with SW-620 colon; -4.97% (active) in the assay on MCF7 breast; -53.1% (active) in the assay on HCT-116 colon; 83.7% with HCC-2998 colon. In the assay on KM12 colon, the growth was 13.2%.

`Cc1cc(C)nc(NS(=O)(=O)c2ccc(Nc3ccc4c5c(n(CCCN(C)C)c(=O)c4c3)-c3ccccc3C5=O)cc2)n1`: the growth with BT-549 breast is 91.8%; in the assay with MDA-MB-435 melanoma it was 98.8%; in the assay on SW-620 colon, 54.2%; with MCF7 breast it was 30.6%; in the assay on HCT-116 colon, 56.4%; in the assay on HCC-2998 colon, 73.6%. Besides, the growth with KM12 colon is 71.6%.

Take `Cc1nc2sc(C(=O)Nc3ccccc3Cl)c(N)c2cc1C(C)O` (centres undefined): the growth with BT-549 breast was 78.8%; in the assay on MDA-MB-435 melanoma, 5.06% (active); with SW-620 colon it was 57.6%; with MCF7 breast, 48.6%; in the assay on HCT-116 colon, 67.8%; in the assay on HCC-2998 colon it was 84.5%. Further, the growth with KM12 colon is 56.1%.

In the case of `CCCCn1c2cc(OCc3cn(-c4ccc(Cl)cc4)nn3)ccc2c2ccnc(C)c21`, the growth is 61.7% in the assay on BT-549 breast; 60.2% with MDA-MB-435 melanoma; 34.2% with SW-620 colon; 25.8% with MCF7 breast; 8.91% (active) in the assay on HCT-116 colon; 43.8% in the assay on HCC-2998 colon. Besides, the growth in the assay with KM12 colon is 41.9%.

`N#Cc1c(-c2ccc(F)cc2)nc(N/N=C/c2cccc(O)c2)nc1N1CCOCC1`: the growth is 93.4% in the assay with BT-549 breast; 93.4% with MDA-MB-435 melanoma; 73.7% in the assay on SW-620 colon; 72.4% with MCF7 breast; 71% in the assay on HCT-116 colon; 95.1% in the assay on HCC-2998 colon. Besides, the growth with KM12 colon was 86%.

On to `Nc1ccc(C(=O)Nc2cccc(C(=O)Nc3ccc4c(O)c(N=Nc5ccc(N=Nc6ccc(S(=O)(=O)O)cc6)cc5)c(S(=O)(=O)O)cc4c3)c2)cc1`, for which the growth in the assay with BT-549 breast was 111%; in the assay on MDA-MB-435 melanoma, 106%; in the assay with SW-620 colon, 105%; in the assay on MCF7 breast, 94.8%; with HCT-116 colon, 91.8%; in the assay on HCC-2998 colon, 98%. Besides, the growth in the assay with KM12 colon was 104%.

Turning to `O=C(CSC(=S)N1CCCCC1)Nc1ccccc1`, the growth in the assay on BT-549 breast is 101%; in the assay with MDA-MB-435 melanoma, 110%; in the assay with SW-620 colon, 102%; in the assay with MCF7 breast, 99.8%; in the assay with HCT-116 colon, 92.4%; with HCC-2998 colon it was 98.2%. Further, in the assay on KM12 colon, the growth was 95.8%.

With `CO[C@@]12C=C[C@@]34CCC(=O)N3c3ccccc3[C@@H](O1)C4C2`, the growth was 105% with BT-549 breast; 104% in the assay on MDA-MB-435 melanoma; 101% with SW-620 colon; 97.9% in the assay on MCF7 breast; 102% in the assay with HCT-116 colon; 106% in the assay with HCC-2998 colon. In the assay with KM12 colon, the growth was 105%.

For the molecule `CC(C)(C)c1nc2c(s1)c1nc(N)ncc1c1ccc(NS(=O)(=O)c3c(F)cccc3F)c(F)c12`, the growth with BT-549 breast is 77.4%; with MDA-MB-435 melanoma it was 38.6%; in the assay on SW-620 colon, 110%; in the assay on MCF7 breast, 89.8%; in the assay with HCT-116 colon, 49.3%; in the assay on HCC-2998 colon it was 82%. Besides, the growth with KM12 colon is 35.5%.

Regarding `Cc1cnc(-c2ccc(-c3ccc(NC(=O)Nc4c(F)cc(F)cc4F)cc3F)c3c2C(=O)NC3)[nH]1`, the growth in the assay with BT-549 breast was 55.8%; in the assay with MDA-MB-435 melanoma, 14.2%; in the assay on SW-620 colon, 10.1%; with MCF7 breast, 22.1%; with HCT-116 colon, 14.2%; with HCC-2998 colon, 60.5%. In addition, the growth with KM12 colon was 11.7%.

As to `CCCCn1c(=O)c(/C=C/C(=O)/C=C/c2cc3ccccc3n(CCCC)c2=O)cc2ccccc21`, the growth in the assay on BT-549 breast was -54.5% (active); in the assay on MDA-MB-435 melanoma, -65.2% (active); in the assay on SW-620 colon, -2.85% (active); in the assay with MCF7 breast, -0.486% (active); in the assay with HCT-116 colon it was -90.3% (active); in the assay on HCC-2998 colon, -92.6% (active). The growth in the assay on KM12 colon is -75.8% (active).

`O=C(O)C(C(=O)O)c1cccc2ccccc12`: the growth with BT-549 breast is 102%; in the assay on MDA-MB-435 melanoma it was 102%; in the assay on SW-620 colon, 99.1%; in the assay on MCF7 breast it was 98.1%; with HCT-116 colon it was 102%; in the assay on HCC-2998 colon it was 104%. Further, the growth in the assay with KM12 colon was 109%.

For the molecule `Nc1c(C(=O)Nc2ccccn2)sc2nc3c(cc12)CCCCCC3`, the growth is 31% with BT-549 breast; -57.5% (active) in the assay on MDA-MB-435 melanoma; 19% in the assay with SW-620 colon; 15.6% with MCF7 breast; 7.24% (active) in the assay with HCT-116 colon; 48.9% with HCC-2998 colon. The growth in the assay with KM12 colon is 14.4%.

As for `CCN1CCC[C@H]1c1cc(O)c2c(c1OC)C[C@H]1C[C@H]3[C@H](N)C(=O)C(C(N)=O)=C(O)[C@@]3(O)C(=O)C1=C2O`, the growth in the assay with BT-549 breast is -3.73% (active); in the assay with MDA-MB-435 melanoma, -4.48% (active); in the assay with SW-620 colon, 1.96% (active); with MCF7 breast it was 0.852% (active); in the assay on HCT-116 colon, -4.51% (active); in the assay with HCC-2998 colon, -6.34% (active). For the same molecule, in the assay with KM12 colon, the growth was 5.97% (active).
